This is part of a sample that, as a whole, favours compounds with a hit. Of some 83,000 tested, about 20% had one in any assay.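 Values shown are percent growth following 48 h exposure of cells in 96-well plates to a single concentration of compound; below 10 was considered active.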 Values without a mark were called inactive. Calls of active or inactive are those of the source.

Common to all, as to experiment: NCI-60 one-dose screen, 48 h (100 = growth as untreated, 0 = no growth, -100 = all killed)
Holding throughout (details): 10 µM unless noted

The subject of assay [1] is SK-MEL-2 melanoma.
Assay [2] deals with EKVX NSCLC.
Assay [3] relates to SN12C renal.
Assay [4] concerns UO-31 renal.
Assay [5] has as its system TK-10 renal.
Assay [6] has as its system ACHN renal.
Assay [7] concerns CAKI-1 renal.
In assay [8] the test system is A498 renal.
For assay [9], the system named is CCRF-CEM leukemia.
Assay [10] deals with MOLT-4 leukemia.
Assay [11] concerns SR leukemia.
Assay [12] deals with RPMI-8226 leukemia.
The subject of assay [13] is OVCAR-8 ovarian.
Assay [14] deals with OVCAR-5 ovarian.
For assay [15], the system named is OVCAR-4 ovarian.
Assay [16] has as its system SK-OV-3 ovarian.
The test system of assay [17] is IGROV1 ovarian.
Assay [18] has as its system OVCAR-3 ovarian.
Assay [19] concerns HS 578T breast.
For assay [20], the system named is NCI/ADR-RES ovarian.

`S=C(Cc1ccccc1)N1CCN(c2ccccc2Cl)CC1`: the growth is 99.7% in assay [1]; 94.5% in assay [2]; 107% in assay [3]; 82.4% in assay [4]; 116% in [5]; 108% in assay [6]. Besides, the growth in assay [7] is 85.2%; in assay [8], 90.7%; in assay [9] it was 89.1%; in assay [10], 82.1%; in [11], 70.3%; in assay [12] it was 95.1%. Also, the growth is 99.1% in [13]; 97.6% in assay [14]; 105% in assay [15]; 101% in [16]; 110% in [17]; 106% in [18]. Also, the growth was 97.3% in [19] and 96.7% in assay [20].
`Cc1ccc(C(=O)CC(=O)C(F)(F)C(F)(F)C(F)(F)F)s1`: the growth was 113% in assay [1]; 94.6% in [2]; 96.4% in [3]; 74.9% in assay [4]; 118% in assay [5]; 110% in assay [6]. For the same compound, the growth in [7] was 99.2%; in assay [8], 112%; in assay [9], 103%; in [10], 109%; in assay [11], 99.5%; in [12], 102%. In addition, the growth was 104% in assay [13]; 96.1% in assay [14]; 112% in assay [15]; 104% in assay [16]; 108% in [17]; 107% in assay [18]. For the same compound, the growth in assay [19] and in [20] was 105% in each case.
On to `O=C(N/N=C/c1ccccc1O)c1ccncc1`, for which the growth in [1] was 55.9%; in [2], 36.9%; in assay [3], 78%; in [4], 33.5%; in assay [5], 57.7%; in [6], 56.8%. For the same compound, the growth is 41.3% in assay [7]; 87.7% in [8]; 29.1% in assay [9]; 9.31% (active) in assay [10]; 49.4% in [11]; 53.9% in [12]. The growth is 52.3% in assay [13]; 71.1% in [14]; 48.9% in assay [15]; 63.1% in assay [16]; 53.8% in assay [17]; 18.2% in assay [18]. Besides, the values for the growth in assay [19] and in [20] were 94.3% and 38.1%, respectively.
Turning to `Nc1c(Br)cc2c(c1Br)Cc1cc(Cl)ccc1-2`, the growth in assay [1] was 114%; in [2], 69.1%; in assay [3] it was 89.8%; in assay [4], 77.6%; in [5], 130%; in assay [6], 81.3%. Moreover, the growth in assay [7] was 74.6%; in assay [8] it was 121%; in [9], 94.2%; in [10], 97.4%; in [11], 80%; in [12], 105%. Besides, the growth in assay [13] is 96.8%; in [14] it was 93.2%; in assay [15], 95.1%; in [16], 82.5%; in assay [17], 84.3%; in assay [18] it was 104%. For the same compound, the growth in [19] is 91.9%; in assay [20] it was 95.8%.
As for `CC(C)=CC[C@@H]1CC2(CC=C(C)C)C(=O)C(OC3(C(=O)c4ccccc4)C(=O)C4(CC=C(C)C)C[C@@H](CC=C(C)C)C(C)(C)C(CC=C(C)C)(C4=O)C3=O)(C(=O)c3ccccc3)C(=O)C(CC=C(C)C)(C2=O)C1(C)C` (stereo not given in full), the growth is -46.8% (active) in [1]; 2.26% (active) in assay [2]; -17.9% (active) in assay [3]; -7.33% (active) in assay [4]; 3.06% (active) in assay [5]; 4.64% (active) in [6]. Besides, the growth in assay [7] was 11.5%; in [8], -58% (active); in assay [9], 3.78% (active); in assay [10], -11.9% (active); in [11], 4.95% (active); in [12], -23% (active). Besides, the growth is 1.06% (active) in assay [13]; 14.9% in assay [14]; 20.4% in assay [15]; 2.61% (active) in assay [16]; 15.5% in assay [17]; -9.05% (active) in [18]. Besides, the growth in [19] is 1.98% (active); in [20] it was 5.81% (active).
For `CCOC(=O)Cn1c(-c2nonc2NC(=O)c2ccccc2F)nc2ccccc21`, the growth in [1] was 78%; in [2], 71.1%; in assay [3] it was 57.9%; in assay [4], 54.5%; in [5] it was 66.1%; in [6] it was 46.5%. Moreover, the growth was 25% in assay [7]; 82.5% in assay [8]; 42.3% in assay [9]; 25% in [10]; 10.8% in [11]; 40.6% in [12]. For the same compound, the growth was 38.8% in assay [13]; 75% in assay [14]; 90.8% in assay [15]; 75% in assay [16]; 46.3% in assay [17]; 56.7% in assay [18]. Further, the growth in assay [19] is 73.1%; in assay [20], 55.7%.
For `CCOC(=O)C1=C(C(=O)OCC)N(c2cc(OC)c(OC)c(OC)c2)C(N)=C(C#N)C1c1cc(=O)[nH]c2ccccc12` (stereo not given), the growth in assay [1] is 115%; in assay [2] it was 89.3%; in assay [3] it was 98.5%; in assay [4], 76.8%; in [5], 100%; in assay [6], 97.6%. The growth in [7] was 87%; in assay [8], 78.1%; in assay [9], 113%; in assay [10], 100%; in assay [11], 93.5%; in assay [12], 114%. Besides, the growth in assay [13] was 105%; in assay [14], 101%; in assay [15], 101%; in [16], 97%; in assay [17], 98.2%; in assay [18], 110%. In addition, the values for the growth in assay [19] and in assay [20] were 97.2% and 101%, respectively.
With `Cc1ccccc1C1CC(=O)c2ccccc2C1C` (stereo not given), the growth is 120% in assay [1]; 101% in [2]; 99.1% in assay [3]; 82.1% in assay [4]; 105% in [5]; 108% in [6]. Further, the growth in assay [7] is 106%; in assay [8], 88.5%; in [9], 95.2%; in assay [10], 93.5%; in assay [11] it was 78.7%; in assay [12], 93.8%. For the same compound, the growth is 106% in assay [13]; 97.2% in assay [14]; 101% in assay [15]; 105% in assay [16]; 123% in assay [17]; 116% in [18]. Further, the growth in assay [19] is 98.9%; in [20], 108%.
In the case of `COc1cc(C2CC(c3ccccc3)=NN2C=O)ccc1Oc1nc2c(c(=O)n(C)c(=O)n2C)n1C` (stereo not given), the growth in assay [1] was 101%; in [2], 74.1%; in assay [3] it was 49%; in assay [4], 62.4%; in assay [5], 110%; in assay [6], 86.9%. The growth in [7] is 79.4%; in [8], 81.3%; in assay [9], 77.9%; in assay [10] it was 62.2%; in [11], 67.4%; in assay [12] it was 61.1%. Besides, the growth in assay [13] was 91.3%; in assay [14], 97.6%; in assay [15], 65.3%; in assay [16] it was 125%; in assay [17] it was 77.7%; in [18] it was 103%. The growth in [19] was 75.8%; in assay [20], 57.9%.
Consider `Cc1cc(-c2ccccc2)on1`, for which the growth in assay [1] is 107%; in assay [2], 103%; in assay [3], 103%; in assay [4], 82.5%; in [5] it was 110%; in assay [6], 103%. Besides, the growth in assay [7] was 98.2%; in assay [8] it was 126%; in [9], 97.8%; in assay [10], 92.4%; in assay [11], 87.3%; in assay [12], 108%. Also, the growth was 106% in assay [13]; 106% in assay [14]; 102% in assay [15]; 93.1% in assay [16]; 98.1% in assay [17]; 112% in [18]. In addition, the growth in assay [19] is 104%; in [20], 105%.
Consider `C=C1C(=O)O[C@H]2[C@H]1CC/C(COC(=O)NCc1ccc(Cn3c(=O)sn(CCCl)c3=O)cc1)=C\CC[C@@]1(C)O[C@@H]21`, for which the growth is 68.8% in assay [1]; 83.6% in assay [2]; 82.6% in assay [3]; 79.3% in assay [4]; 11.4% in assay [5]; 70.3% in assay [6]. In addition, the growth is 48.3% in assay [7]; 98.4% in [8]; -3.67% (active) in assay [9]; -18.8% (active) in assay [10]; 5.35% (active) in assay [11]; 2.37% (active) in assay [12]. The growth in assay [13] was 92.1%; in assay [14], 109%; in assay [15], 60.6%; in [16], 85.3%; in [17], 47.7%; in [18], -26.2% (active). Besides, the values for the growth in assay [19] and in [20] were 97.1% and 113%, respectively.
On to `CC(C)(C)c1ccc(OC(=O)Nc2ccccc2)cc1`, for which the growth in assay [1] was 103%; in assay [2] it was 111%; in assay [3], 100%; in assay [4] it was 87%; in [5], 98.7%; in assay [6] it was 102%. For the same compound, the growth in assay [7] was 104%; in [8], 97.7%; in assay [9] it was 87.1%; in assay [10], 56.6%; in [11] it was 76.3%; in [12], 105%. Besides, the growth in [13] is 105%; in assay [14], 106%; in assay [15], 113%; in assay [16] it was 110%; in assay [17], 107%; in [18] it was 105%. Also, the growth in assay [19] is 103%; in [20], 106%.

The record behind these values is PubChem BioAssay (NCI).
